Data published in the supplement of paper PMC12067093, “Discovery and optimisation of a covalent ligand for TRIM25 and its application to targeted protein ubiquitination” (Chemical Science, 2025).
Targets with the largest changes are over-represented here; the source holds about 21,000 in all.

compound: Cc1cc(ccc1-c1ccccc1)C(=O)N1CCCN(CC1)C(=O)CCl [compound 10]; assay: probe-labelled cysteine peptide fold change vs DMSO (competition) (log2 fold change); higher = less target engagement (more negative = stronger competition); settings: 50 µM; THP-1; incubation time: 4 h
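Note: competitive profiling in live THP-1 cells: cysteine peptides tagged with an iodoacetamide desthiobiotin (IA-DTB) probe, intensity after compound treatment relative to DMSO-treated cells.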

Target	probe-labelled cysteine peptide fold change
MAP2K6_P52564_216_TIDAGCK (UniProt P52564)	0.239
LMAN1_P49257_230_NDYEFCAK (UniProt P49257)	0.703
MCM2_P49736_661_FDILCVVR (UniProt P49736)	0.398
MSI1_O43347_167_VCEIHFHEINNK<|>MSI2_Q96DH6_168_VCEIHFHEINNK (UniProt Q96DH6+O43347)	0.236
MAGT1_Q9H0U3_87_QCVVCK (UniProt Q9H0U3)	0.464
MDN1_Q9NU22_3985_KFEAVLSEPCR (UniProt Q9NU22)	-0.0822
MFN1_Q8IWA4_513_LCSDFQEDIVFR (UniProt Q8IWA4)	0.451
MACF1_Q9UPN3_3109_EIACGAQSEPFPCMTPRPEGLHYQESDGK (UniProt Q9UPN3)	-0.619
LRRK2_Q5S007_1187_FSCIPEAILNLPHLR (UniProt Q5S007)	-0.109
MCMBP_Q9BTE3_325_LQHINPLLPACLNK (UniProt Q9BTE3)	-1.87
MMADHC_Q9H3L0_261+262_HLGFSVDDLGCCK (UniProt Q9H3L0)	-1.16
MTMR3_Q13615_473_CPVFLQWLDCVHQLQR (UniProt Q13615)	0.044
MRC2_Q9UBG0_1234_TTSCDTK (UniProt Q9UBG0)	-0.499
MEFV_O15553_375_KSPGSLSPQPLPQCK (UniProt O15553)	-1.2
MDN1_Q9NU22_2158_CLGEGGK (UniProt Q9NU22)	-1.54
MBTD1_Q05BQ5_288_VSESMQYPFKPCMR (UniProt Q05BQ5)	0.00392
MSTO1_Q9BUK6_232_LHFYVEECDYLQGFQILCDLHDGFSGVGAK (UniProt Q9BUK6)	1.33
MMADHC_Q9H3L0_261_HLGFSVDDLGCCK (UniProt Q9H3L0)	-1.27
LGALS3_P17931_173_VIVCNTK (UniProt P17931)	-0.00184

Target	probe-labelled cysteine peptide fold change
MYCBP2_O75592_3241_DTICELCGESHPYPVTYHMR (UniProt O75592)	-0.18
MTREX_P42285_430_KMVEEVFSNAIDCLSDEDK (UniProt P42285)	-0.485
MMS19_Q96T76_331_REVFQTASERVEAEGLAALHSLTACLSR (UniProt Q96T76)	0.0397
LRRC8A_Q8IWT6_768+776_GNRLECLPVELGECPLLK (UniProt Q8IWT6)	-0.0226
LYST_Q99698_2223_SEDDSPGDESCPR (UniProt Q99698)	-1.41
MRPS31_Q92665_356_HFMELVTCGLSK (UniProt Q92665)	-0.112
LRCH4_O75427_283_GSALGDLAPSRPPSFSPCPAEDLFPGHR (UniProt O75427)	-1.33
MSH6_P52701_687_SELALSALGGCVFYLK (UniProt P52701)	0.296
LSM2_Q9Y333_26_NDLSICGTLHSVDQYLNIK (UniProt Q9Y333)	0.253
MRPS18A_Q9NVS2_186_DNVCYSR (UniProt Q9NVS2)	-0.099
LY75_O60449-2_1697_NQCTDHGADMISIHNEEENAFILDTLK (UniProt O60449)	0.022
MIB1_Q86YT6_103_CAECTNYDLCTVCYHGDK (UniProt Q86YT6)	-0.0966
LILRB4_Q8NHJ6_330_SSPAADVQGENFCAAVK (UniProt Q8NHJ6)	-0.214
MRC2_Q9UBG0_187_IYGSEEDLCALPYHEVYTIQGNSHGKPCTIPFK (UniProt Q9UBG0)	-0.784
MYBBP1A_Q9BQG0_890_RYCHDLGER (UniProt Q9BQG0)	0.125
MRI1_Q9BV20_168_VTVLTHCNTGALATAGYGTALGVIR (UniProt Q9BV20)	0.0771
MPC2_O95563_54_WGLVCAGLADMARPAEK (UniProt O95563)	-1.31
MCTS1_Q9ULC4_144_QHALCVGVMK (UniProt Q9ULC4)	-0.154
